Inconclusive results are not listed. Active and inactive are the calls of the source. Unless noted, calls follow the shape of the dose curve; as a rule, active = well fitted curve in the direction sought with a large enough effect in the repeat runs; inconclusive = weak or mixed curves; inactive = no such curve, though single readings can be large; an effect the other way counts as inactive or inconclusive.
Legend:
[1] = target: Estrogen receptor beta (Homo sapiens) (UniProt Q92731); experiment: qHTS assay to identify small molecule antagonists of the estrogen receptor beta (ER-beta) signaling pathway (AID 1259378; active = well fitted inhibition curve with a large enough effect in the signal ratio in the repeat runs, not every such curve was filed as active; the % refers to the signal ratio; also: potency is read from the fitted curve at half-maximal effect)
In short: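 ER-beta-UAS-bla HEK293T (GripTite) cells in 2% charcoal-stripped FBS medium were preincubated 6 hr at 37C, dosed with compound, then stimulated with 1 nM E2 (final) for 16 hr; beta-lactamase reporter read by B/G FRET fluorescence after 2 hr substrate loading.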

[2] = qHTS assay to identify small molecule agonists of the androgen receptor (AR) signaling pathway in the presence of an antagonist - cell viability counter screen (AID 1259379); also: nearly all actives have a fitted effect of over 25% in size; also: potency is read from the fitted curve at half-maximal effect;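 as to activity change, negative = cytotoxicity: MDA-kb2 human breast cancer cells carrying an MMTV luciferase reporter; series mostly up to about 92 µM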
In short: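 Each compound was tested at 15 concentrations on MDA-kb2 cells in the presence of 3.0uM nilutamide. Viability was measured by CellTiter-Fluor fluorescence after a 16 hr incubation at 37C in a CO2-free atmosphere.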

[3] = qHTS assay to identify small molecule agonists of the estrogen receptor beta (ER-beta) signaling pathway - cell viability counter screen (AID 1259380); also: nearly all actives have a fitted effect of over 30% in size; also: potency is read from the fitted curve at half-maximal effect
In short: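 Compounds dissolved in DMSO were pin-transferred onto ER-beta-UAS-bla HEK293T cells that had settled 6 hr, and exposure ran 16 hr at 37C. Following the reporter read, CellTiter-Glo luminescence after 30 min at room temperature indicated cytotoxicity.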

[4] = target: Estrogen receptor (Homo sapiens) (UniProt P03372); experiment: qHTS assay to identify small molecule agonists of the estrogen receptor alpha (ER-alpha) signaling pathway in the presence of an antagonist (AID 1259383; calls by dose curve; also: top concentration of the series differs between compounds; nearly all actives have a fitted effect of over 15% in size)
In short: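 Luminescent ERE-luciferase reporter, VM7Luc4E2 cells (endogenous ER-alpha); 10.0nM ICI-182,780 final; 15-point compound titration; 22hr at 37C; ONE-Glo, 30min RT.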

[5] = qHTS assay to identify small molecule agonists or antagonists of the thyroid stimulating hormone receptor (TSHR) signaling pathway - wild type cell line counter screen (AID 1259384; calls by dose curve)
In short: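 Wild-type HEK293 cells were plated 18 h at 37 C/5% CO2, pin-dosed with compound plus Ro20-1724 medium, held 30 min at room temperature, then given cAMP-d2 and anti-cAMP-cryptate; fluorescence was read after 1 h. Fifteen concentrations, triplicate.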

[6] = target: Thyrotropin receptor (Homo sapiens) (UniProt P16473); experiment: qHTS assay to identify small molecule antagonists of the thyroid stimulating hormone receptor (TSHR) signaling pathway (AID 1259385; calls by dose curve; also: nearly all actives have a fitted effect of over 20% in size)
In short: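 TSHR-HEK293 cells were plated and held 18 h at 37C/5% CO2, then given compound plus Ro20-1724 and stimulated with TSH at 1.5 ng/mL final. After 30 min at room temperature, cAMP was detected with cAMP-d2/anti-cAMP-cryptate (1 h) by fluorescence.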

[7] = target: Progesterone receptor (Homo sapiens) (UniProt P06401); experiment: qHTS assay to identify small molecule antagonists of the progesterone receptor (PR) signaling pathway (AID 1346795; active = well fitted inhibition curve with a large enough effect in the signal ratio in the repeat runs, not every such curve was filed as active; the % refers to the signal ratio; also: potency is read from the fitted curve at half-maximal effect)
In short: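 Screening used a GripTite HEK293T line with PR-responsive UAS-beta-lactamase. Cells were challenged with compound in the presence of 1 nM R5020 final for 16 hr at 37C; B/G FRET substrate, 2 hr room temperature, fluorescence.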

[8] = qHTS assay to identify small molecule antagonists of the progesterone receptor (PR) signaling pathway - cell viability counter screen (AID 1346798); also: nearly all actives have a fitted effect of over 50% in size; also: potency is read from the fitted curve at half-maximal effect; as to activity change, negative = cytotoxicity: series mostly up to about 92 µM
In short: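 Measures cytotoxicity in parallel with the PR antagonist reporter read: HEK293T PR-UAS-bla cells get compound and R5020 for 16 hr, and remaining viable cells are quantified by CellTiter-Glo luminescence.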

[9] = qHTS assay to identify small molecule agonists of the TGF-beta/Smad signaling pathway - cell viability counter screen (AID 1346829); also: top concentration of the series differs between compounds; nearly all actives have a fitted effect of over 45% in size
In short: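 Same-well cytotoxicity: CellTiter-Glo added after the 2 hr room-temperature beta-lactamase substrate step, luminescence measured 30 min later; cells had 5 hr of compound at 37 C.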

[10] = qHTS assay to identify small molecule agonists of the TGF-beta/Smad signaling pathway (AID 1346859; active = well fitted activation curve with a large enough effect in the signal ratio in the repeat runs, not every such curve was filed as active; the % refers to the signal ratio; also: series mostly up to about 77 µM)
In short: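 Beta-lactamase reporter activity downstream of Smad binding elements was measured in stably transfected HEK 293T cells; compounds were incubated for 5 hr, substrate for 2 hr at room temperature.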

[11] = target: Thyrotropin-releasing hormone receptor (Homo sapiens) (UniProt P34981); experiment: qHTS assay to identify small molecule agonists of the thyrotropin-releasing hormone receptor (TRHR) signaling pathway (AID 1346891; calls by dose curve;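 also: HEK293 cells expressing TRHR with calcium dye readout; series mostly up to about 58 µM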)
In short: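 Overnight-plated (18 h, 37 °C, 5% CO2) TRHR-Hek293 cells; 2 h calcium dye at 37 °C; compound in DMSO; 3-min kinetic fluorescence read.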

[12] = Human pregnane X receptor (PXR) small molecule agonists, qHTS cell viability counter screen (AID 1346977); also: nearly all actives have a fitted effect of over 50% in size; also: potency is read from the fitted curve at half-maximal effect
In short: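 After a 5hr pre-incubation, PXR-Luc HepG2 cells received compounds plus positive control in DMSO and were kept 24hr at 37C. Cell viability was quantified by fluorescence from CellTiter-Fluor added for the final hour.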

[13] = qHTS assay to identify small molecule antagonists of the estrogen receptor beta (ER-beta) signaling pathway - cell viability counter screen (AID 1259382); also: series mostly up to about 92 µM; nearly all actives have a fitted effect of over 55% in size
In short: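 CellTiter-Glo ATP luminescence measured after the LiveBLAzer read in the same wells; ER-beta-UAS-bla HEK293T cells, 16 hr compound treatment with 1nM 17-beta-estradiol agonist at 37C, 5% CO2.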

[14] = qHTS assay to identify small molecule agonists of the estrogen receptor alpha (ER-alpha) signaling pathway in the presence of an antagonist - cell viability counter screen (AID 1259386);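 also: series mostly up to about 92 µM; cells exposed to compounds for 22 h at 37 °C before the viability read; nearly all actives have a fitted effect of over 30% in size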
In short: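 Using estrogen-depleted VM7Luc4E2 cells, the 15-concentration compound series was applied together with 10.0nM ICI-182,780 and incubated 22hr at 37C/5% CO2. Cell viability was then scored by CellTiter-Fluor.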

[15] = target: Progesterone receptor (Homo sapiens) (UniProt P06401); experiment: qHTS assay to identify small molecule agonists of the progesterone receptor (PR) signaling pathway (AID 1346784; calls by dose curve; also: nearly all actives have a fitted effect of over 30% in size)
In short: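 Seed PR-UAS-bla HEK 293T cells (2% charcoal-stripped FBS), incubate 6 hr at 37C; add compounds in DMSO, 16 hr at 37C; add LiveBLAzer B/G substrate, 2 hr RT; read fluorescence intensity.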

[16] = qHTS assay to identify small molecule agonists of the progesterone receptor (PR) signaling pathway - cell viability counter screen (AID 1346799; calls by dose curve; also: nearly all actives have a fitted effect of over 45% in size; also: potency is read from the fitted curve at half-maximal effect)
In short: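 Using the same plates as the PR reporter screen, HEK293T PR-UAS-bla cells received compounds for 16 hr at 37C and were then lysed with CellTiter-Glo; luminescence was read 30 min later at room temperature.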

[17] = qHTS assay to identify small molecule antagonists of the TGF-beta/Smad signaling pathway - cell viability counter screen (AID 1346824); also: nearly all actives have a fitted effect of over 50% in size
In short: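 SBE-bla HEK 293T cells were plated overnight at 37 C, then given compounds in DMSO plus TGF-beta1 (added as 0.25 ng/mL solution) for 5 hr. After the bla read, CellTiter-Glo was added to the same wells and luminescence read after 30 min at room temperature.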

[18] = target: Thyrotropin-releasing hormone receptor (Homo sapiens) (UniProt P34981); experiment: qHTS assay to identify small molecule antagonists of the thyrotropin-releasing hormone receptor (TRHR) signaling pathway (AID 1346877; active = well fitted inhibition curve with a large enough effect in the repeat runs, not every such curve was filed as active; also: series mostly up to about 51 µM)
In short: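 Calcium signal in dye-loaded TRHR/HEK293 cells; compounds added 5 min before TRH (1 nM final); fluorescence monitored 3 min at 1 s steps.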

[19] = Caspase-3/7 induction in HepG2 cells by small molecules, qHTS assay (AID 1346978); also: nearly all actives have a fitted effect of over 15% in size
In short: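 Wild-type HepG2 cells (2,000/well) were settled 5 h at 37 C, 5% CO2, then exposed to compounds in DMSO for 17 h. Caspase-3/7 activity was read by luminescence 30 min after adding Caspase-Glo 3/7 reagent at room temperature.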

[20] = target: Androgen receptor (Homo sapiens) (UniProt P10275); experiment: qHTS assay to identify small molecule agonists of the androgen receptor (AR) signaling pathway in the presence of an antagonist (AID 1259381; calls by dose curve; also: nearly all actives have a fitted effect of over 15% in size)
In short: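 Plated MDA-kb2 cells (3,000/well) were pre-incubated 5hr, given nilutamide (3.0uM final) or buffer, then dosed with compounds in DMSO at 15 concentrations. Luciferase activity was quantified by luminescence after 16hr at 37C.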
% is scaled to controls: 0 for no effect and ±100 for the full control effect.

Sequence of Estrogen receptor beta (Homo sapiens) (Q92731 whole entry, looked up): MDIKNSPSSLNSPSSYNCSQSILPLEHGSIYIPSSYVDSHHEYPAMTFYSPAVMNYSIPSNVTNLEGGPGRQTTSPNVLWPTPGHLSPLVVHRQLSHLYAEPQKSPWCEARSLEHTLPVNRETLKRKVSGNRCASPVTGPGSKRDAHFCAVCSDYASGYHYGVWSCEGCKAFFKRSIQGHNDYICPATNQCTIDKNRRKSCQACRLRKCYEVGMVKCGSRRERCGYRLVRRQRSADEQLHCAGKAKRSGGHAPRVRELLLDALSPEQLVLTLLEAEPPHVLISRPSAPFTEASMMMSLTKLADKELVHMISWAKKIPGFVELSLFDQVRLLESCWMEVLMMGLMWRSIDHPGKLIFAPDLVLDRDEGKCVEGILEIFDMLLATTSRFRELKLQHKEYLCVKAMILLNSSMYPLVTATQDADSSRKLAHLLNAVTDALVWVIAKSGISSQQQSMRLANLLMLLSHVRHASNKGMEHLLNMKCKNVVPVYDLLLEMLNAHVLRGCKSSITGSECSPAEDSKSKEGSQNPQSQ
Sequence of Androgen receptor (Homo sapiens) (P10275 whole entry, looked up): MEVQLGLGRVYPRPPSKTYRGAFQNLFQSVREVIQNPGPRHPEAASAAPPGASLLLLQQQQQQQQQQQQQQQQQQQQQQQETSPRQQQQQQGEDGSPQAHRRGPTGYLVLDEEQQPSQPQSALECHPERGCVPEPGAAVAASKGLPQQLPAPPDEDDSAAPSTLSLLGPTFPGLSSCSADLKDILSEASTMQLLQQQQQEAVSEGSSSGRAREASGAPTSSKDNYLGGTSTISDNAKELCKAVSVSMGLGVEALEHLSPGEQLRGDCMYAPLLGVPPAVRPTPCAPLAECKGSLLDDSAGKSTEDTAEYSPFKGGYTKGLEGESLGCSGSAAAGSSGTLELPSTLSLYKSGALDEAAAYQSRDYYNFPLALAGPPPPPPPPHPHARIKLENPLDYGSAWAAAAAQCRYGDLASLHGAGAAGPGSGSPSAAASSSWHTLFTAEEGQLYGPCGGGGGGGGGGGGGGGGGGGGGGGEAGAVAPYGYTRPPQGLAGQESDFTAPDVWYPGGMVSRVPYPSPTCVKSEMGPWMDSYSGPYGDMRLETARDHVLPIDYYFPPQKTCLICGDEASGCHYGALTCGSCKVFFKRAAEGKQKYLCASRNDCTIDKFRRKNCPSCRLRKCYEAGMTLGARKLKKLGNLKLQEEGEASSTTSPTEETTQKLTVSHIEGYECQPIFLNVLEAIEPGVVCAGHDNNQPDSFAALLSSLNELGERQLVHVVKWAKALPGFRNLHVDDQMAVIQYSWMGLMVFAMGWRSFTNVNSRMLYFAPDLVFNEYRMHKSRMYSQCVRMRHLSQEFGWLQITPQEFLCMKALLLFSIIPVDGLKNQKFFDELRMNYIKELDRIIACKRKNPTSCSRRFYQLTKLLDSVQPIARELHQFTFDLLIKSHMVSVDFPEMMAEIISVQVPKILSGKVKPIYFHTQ
Sequence of Estrogen receptor (Homo sapiens) (P03372 whole entry, looked up): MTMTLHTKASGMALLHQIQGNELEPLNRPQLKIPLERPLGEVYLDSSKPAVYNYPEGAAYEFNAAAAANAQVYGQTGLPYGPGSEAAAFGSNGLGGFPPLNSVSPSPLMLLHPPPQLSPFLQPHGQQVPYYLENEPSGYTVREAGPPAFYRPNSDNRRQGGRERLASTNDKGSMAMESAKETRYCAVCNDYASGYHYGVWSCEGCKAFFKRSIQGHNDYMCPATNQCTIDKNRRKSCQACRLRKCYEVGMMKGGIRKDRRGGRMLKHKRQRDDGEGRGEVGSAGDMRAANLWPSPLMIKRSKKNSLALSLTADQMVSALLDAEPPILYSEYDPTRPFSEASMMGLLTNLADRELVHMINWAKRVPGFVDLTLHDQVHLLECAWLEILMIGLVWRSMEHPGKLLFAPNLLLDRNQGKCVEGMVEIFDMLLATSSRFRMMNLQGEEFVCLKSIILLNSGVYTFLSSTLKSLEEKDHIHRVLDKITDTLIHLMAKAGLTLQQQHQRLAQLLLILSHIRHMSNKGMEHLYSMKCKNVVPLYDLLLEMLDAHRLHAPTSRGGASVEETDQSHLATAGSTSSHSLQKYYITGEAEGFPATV
Sequence of Thyrotropin-releasing hormone receptor (Homo sapiens) (P34981 whole entry, looked up): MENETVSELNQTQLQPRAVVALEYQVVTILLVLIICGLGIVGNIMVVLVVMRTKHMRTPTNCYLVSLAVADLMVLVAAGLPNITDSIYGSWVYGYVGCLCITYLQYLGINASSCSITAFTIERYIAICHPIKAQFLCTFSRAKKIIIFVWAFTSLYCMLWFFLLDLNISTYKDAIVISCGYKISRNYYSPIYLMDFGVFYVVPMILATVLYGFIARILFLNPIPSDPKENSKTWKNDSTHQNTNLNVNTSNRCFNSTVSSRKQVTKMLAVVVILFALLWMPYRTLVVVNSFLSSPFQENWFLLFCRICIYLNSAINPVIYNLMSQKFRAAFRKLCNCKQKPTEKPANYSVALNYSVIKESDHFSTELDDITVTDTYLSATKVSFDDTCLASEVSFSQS
Sequence of Thyrotropin receptor (Homo sapiens) (P16473 whole entry, looked up): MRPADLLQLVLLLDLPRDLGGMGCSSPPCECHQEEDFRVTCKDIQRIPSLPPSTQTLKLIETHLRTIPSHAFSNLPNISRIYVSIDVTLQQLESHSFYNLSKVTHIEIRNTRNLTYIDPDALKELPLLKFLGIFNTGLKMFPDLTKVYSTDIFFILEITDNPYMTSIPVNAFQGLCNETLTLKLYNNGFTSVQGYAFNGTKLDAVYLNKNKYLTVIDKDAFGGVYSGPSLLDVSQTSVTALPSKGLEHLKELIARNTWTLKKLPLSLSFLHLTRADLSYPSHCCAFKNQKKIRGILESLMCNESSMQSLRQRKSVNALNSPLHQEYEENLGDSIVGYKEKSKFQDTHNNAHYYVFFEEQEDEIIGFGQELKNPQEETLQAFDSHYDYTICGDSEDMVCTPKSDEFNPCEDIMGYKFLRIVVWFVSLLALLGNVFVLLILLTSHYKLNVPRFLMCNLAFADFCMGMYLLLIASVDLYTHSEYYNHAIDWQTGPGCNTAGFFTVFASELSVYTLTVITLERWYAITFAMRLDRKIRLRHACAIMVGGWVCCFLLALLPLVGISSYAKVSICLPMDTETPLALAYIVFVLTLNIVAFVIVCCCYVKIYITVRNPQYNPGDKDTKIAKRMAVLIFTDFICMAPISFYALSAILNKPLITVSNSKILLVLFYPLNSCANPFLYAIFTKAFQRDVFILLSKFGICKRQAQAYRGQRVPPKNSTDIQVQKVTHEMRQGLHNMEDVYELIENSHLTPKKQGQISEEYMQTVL
Sequence of Progesterone receptor (Homo sapiens) (P06401 whole entry, looked up): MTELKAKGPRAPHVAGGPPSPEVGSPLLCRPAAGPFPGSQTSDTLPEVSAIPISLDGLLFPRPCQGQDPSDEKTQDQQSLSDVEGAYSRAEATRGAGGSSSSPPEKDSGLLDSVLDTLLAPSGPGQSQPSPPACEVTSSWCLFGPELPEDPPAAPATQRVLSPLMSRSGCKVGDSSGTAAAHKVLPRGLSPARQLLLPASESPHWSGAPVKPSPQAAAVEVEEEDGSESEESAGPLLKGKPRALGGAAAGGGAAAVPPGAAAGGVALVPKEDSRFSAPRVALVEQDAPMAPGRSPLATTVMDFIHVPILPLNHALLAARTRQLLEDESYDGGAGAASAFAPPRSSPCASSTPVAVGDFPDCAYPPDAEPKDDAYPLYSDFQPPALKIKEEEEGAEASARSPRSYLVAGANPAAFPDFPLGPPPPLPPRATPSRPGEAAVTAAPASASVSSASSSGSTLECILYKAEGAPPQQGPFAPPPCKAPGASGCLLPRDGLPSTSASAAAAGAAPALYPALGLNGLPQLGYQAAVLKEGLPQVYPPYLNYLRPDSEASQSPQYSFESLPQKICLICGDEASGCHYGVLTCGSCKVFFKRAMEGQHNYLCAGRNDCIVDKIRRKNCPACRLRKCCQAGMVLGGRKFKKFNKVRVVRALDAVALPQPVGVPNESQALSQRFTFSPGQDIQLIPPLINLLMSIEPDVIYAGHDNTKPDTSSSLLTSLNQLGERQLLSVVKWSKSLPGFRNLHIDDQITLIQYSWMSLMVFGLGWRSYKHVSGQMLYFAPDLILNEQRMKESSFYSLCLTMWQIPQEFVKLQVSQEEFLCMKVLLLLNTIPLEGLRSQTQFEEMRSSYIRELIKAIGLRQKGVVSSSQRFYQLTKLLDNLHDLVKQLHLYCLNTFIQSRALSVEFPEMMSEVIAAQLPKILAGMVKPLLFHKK

CNC(=O)c1cc(Oc2ccc(NC(=O)Nc3ccc(Cl)c(C(F)(F)F)c3)cc2)ccn1
inactive: Potency [4] | outcome [5] | Potency [6] | Potency [9] | Potency [10] | Potency [11]
active: Potency [1] 9.44 µM | Potency [2] 29.8 µM | Potency [3] 29.8 µM | Potency [7] 11.9 µM | Potency [8] 33.5 µM | Potency [12] 23.7 µM

Oc1ccc(-c2ccccc2)c(Cl)c1
inactive: Potency [2] | Potency [13] | Potency [4] | outcome [5] | Potency [6] | Potency [14] | outcome [15] | Potency [8] | Potency [16] | Potency [17] | Potency [9] | Potency [10] | Potency [18] | Potency [11] | Potency [19]
active: Potency [1] 21.7 µM

Cc1ccc2ccc3cccc4ccc1c2c34
inactive: Potency [1] | Potency [2] | Potency [13] | outcome [5] | Potency [6] | Potency [17] | Potency [9] | Potency [10] | Potency [18] | Potency [11] | Potency [19]
active: Potency [3] 24.3 µM | Potency [16] 27.3 µM

CCCCCCS
inactive: Potency [1] | Potency [2] | Potency [20] | Potency [13] | Potency [4] | outcome [5] | Potency [6] | Potency [14] | outcome [15] | Potency [7] | Potency [8] | Potency [16] | Potency [17] | Potency [9] | Potency [10] | Potency [12] | Potency [19]

C=C(C)C(=O)OCCC[Si](Cl)(Cl)Cl
inactive: Potency [1] | Potency [2] | Potency [3] | Potency [13] | outcome [5] | Potency [6] | Potency [14] | outcome [15] | Potency [7] | Potency [8] | Potency [17] | Potency [9] | Potency [10] | Potency [12] | Potency [19]

COC(=O)[C@]1(C)CCC[C@@]2(C)[C@H]1CC=C1C=C(C(C)C)CC[C@@H]12
inactive: Potency [1] | Potency [2] | Potency [13] | outcome [5] | Potency [6] | Potency [14] | outcome [15] | Potency [8] | Potency [17] | Potency [9] | Potency [10] | Potency [18] | Potency [12] | Potency [19]
active: Potency [3] 68.6 µM

CC(C)=CC1CC(C)CCO1 (configuration not stated)
inactive: Potency [1] | Potency [2] | Potency [13] | Potency [4] | outcome [5] | Potency [6] | Potency [14] | outcome [15] | Potency [7] | Potency [8] | Potency [16] | Potency [17] | Potency [9] | Potency [10] | Potency [18] | Potency [11] | Potency [12] | Potency [19]

Cc1cn[nH]c1
inactive: Potency [1] | Potency [2] | Potency [20] | Potency [13] | Potency [4] | outcome [5] | Potency [6] | Potency [14] | outcome [15] | Potency [7] | Potency [8] | Potency [16] | Potency [17] | Potency [9] | Potency [10] | Potency [12] | Potency [19]

O=CC1CC1
inactive: Potency [1] | Potency [2] | Potency [20] | Potency [13] | Potency [4] | outcome [5] | Potency [6] | Potency [14] | outcome [15] | Potency [7] | Potency [8] | Potency [16] | Potency [17] | Potency [9] | Potency [10] | Potency [18] | Potency [11] | Potency [12] | Potency [19]

CCOCN(C(=O)CS(=O)(=O)O)c1c(C)cccc1CC
inactive: Potency [1] | Potency [2] | Potency [3] | Potency [13] | outcome [5] | Potency [6] | outcome [15] | Potency [7] | Potency [8] | Potency [16] | Potency [17] | Potency [9] | Potency [10] | Potency [11] | Potency [12] | Potency [19]

O=S(O)O
inactive: activity, negative = inhibition [1] 1.38% [at 19 µM] | activity change, negative = cytotoxicity [2] 1.09% [at 19 µM] | activity change, negative = cytotoxicity [13] 4.33% [at 19 µM] | activation [4] -0.842% [at 19 µM] | cAMP activity change [5] -1.65% [at 18.9 µM] | activity change, negative = inhibition [6] 0.0817% [at 19 µM] | activity change, negative = cytotoxicity [14] 0.0003% [at 19 µM] | activity change, negative = cytotoxicity [8] -0.356% [at 18.9 µM] | activity change, negative = cytotoxicity [16] -3.11% [at 19 µM] | viability change, negative = cytotoxic [17] 0.444% [at 15.8 µM] | activity change, negative = cytotoxicity [9] -1.2% [at 15.8 µM] | activation [10] -2.31% [at 15.8 µM] | activity, negative = inhibition [18] 0.51% [at 10.5 µM] | activation [11] 0.0945% [at 11.8 µM] | activity change, negative = cytotoxicity [12] 6.89% [at 19 µM] | caspase activation [19] -0.246% [at 19 µM]

CCC(C)(C)c1cc(O)c(C(C)(C)CC)cc1O
active: Potency [1] 48.6 µM | Potency [2] 61.1 µM
inactive: Potency [20] | Potency [13] | Potency [4] | outcome [5] | Potency [14] | outcome [15] | Potency [7] | Potency [8] | Potency [17] | Potency [9] | Potency [19]

CC1(C)C(=O)N(Br)C(=O)N1Br
inactive: Potency [1] | Potency [2] | Potency [20] | Potency [13] | outcome [5] | Potency [6] | Potency [14] | outcome [15] | Potency [7] | Potency [8] | Potency [16] | Potency [17] | Potency [9] | Potency [10] | Potency [12] | Potency [19]

C=CC(C)(CCC=C(C)C)OC(=O)/C=C/c1ccccc1 (configuration not stated)
inactive: Potency [1] | Potency [2] | Potency [3] | Potency [13] | outcome [5] | outcome [15] | Potency [8] | Potency [16] | Potency [17] | Potency [9] | Potency [10] | Potency [18] | Potency [11] | Potency [12] | Potency [19]

C/C=C/c1ccc(OC)c(OC)c1
inactive: Potency [1] | Potency [2] | Potency [3] | Potency [13] | outcome [5] | Potency [6] | Potency [14] | Potency [8] | Potency [16] | Potency [17] | Potency [9] | Potency [10] | Potency [12] | Potency [19]
